High-throughput results: PubChem, several laboratories
Vc quorum ag = inducers of Vibrio cholerae quorum light production without autoinducers, primary screen, BH1578 luxS cqsA deficient, single point; 0.16% of 350,000 active; V. cholerae BH1578 lux reporter, luminescence, 6 h; activation, % at 18.7 µM; in the data active = activation mostly above about 9.7%, no sharp cut-off
Yp Topo-I inh = Yersinia pestis topoisomerase I inhibitors, primary screen, biochemical, cleavage product accumulation, plate reader, single point; DNA topoisomerase I (Yersinia pestis CO92); Y. pestis Topo-I cleavage product accumulation; activity, % at 10 µM; 0.064% of 360,000 active; AID 504884, 2011; in the data active = activity above about 50%, passing the limit was not always enough
CCHFV vOTU inh = CCHFV vOTU protease inhibitors, primary screen, biochemical, Pep-AMC substrate, fluorescence; 0.55% of 370,000 active; inhibition, % at 11.5 µM; Crimean-Congo hemorrhagic fever virus L polyprotein viral ovarian tumor (vOTU) protease …; in the data active = inhibition above about 30%
PrPC TRFRET = inhibitors of human cell surface prion protein PrPC, primary screen, cell-based, TR-FRET; Major prion protein (Homo sapiens), P04156; TR-FRET read-out; inhibition, % at 13.8 µM; 0.43% of 370,000 active; in the data active = inhibition above about 24%
MazF activator = activators of E. coli MazEF toxin-antitoxin RNase, primary screen, biochemical, fluorescence, uHTS; Endoribonuclease toxin MazF (Escherichia coli (strain K12)), P0AE70; FAM/BHQ RNA-DNA oligo cleavage fluorescence, 5 h; activation, % at 20 µM; 0.32% of 350,000 active; in the data active = activation above about 50%
Target sequence (P0AE70 whole entry, looked up): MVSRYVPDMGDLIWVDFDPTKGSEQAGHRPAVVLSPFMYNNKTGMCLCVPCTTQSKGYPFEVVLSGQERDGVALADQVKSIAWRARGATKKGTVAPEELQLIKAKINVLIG
DUSP3 inh = VHR1 phosphatase inhibitors, primary screen, biochemical, absorbance, uHTS | recombinant VHR phosphatase, pNPP absorbance | 0.52% of 290,000 active | Dual specificity protein phosphatase 3 (Homo sapiens), P51452 | AID 1654, 2009 | inhibition, % at 13.3 µM; in the data active = inhibition above about 50%
Target sequence (P51452 whole entry, looked up): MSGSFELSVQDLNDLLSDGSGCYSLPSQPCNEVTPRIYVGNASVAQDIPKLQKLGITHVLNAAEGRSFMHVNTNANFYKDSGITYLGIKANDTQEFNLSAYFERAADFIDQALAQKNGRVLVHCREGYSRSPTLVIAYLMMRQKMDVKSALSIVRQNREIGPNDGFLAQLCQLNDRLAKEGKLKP
Of the large screens only hits and unclear results are named; the others gave an inactive call. Only some compounds are listed: those with a hit (about 1.8% of all), similar ones and a draw of the others.

CCCCN(C(=O)CCC(=O)Nc1cc(C)on1)C(C(=O)NC1CCCC1)c1ccc(OCC)cc1 (centres undefined)	CCHFV vOTU inh 37.5
COc1ccc(NC(=O)COC(=O)C2CCC2)cc1Cl	none
Cc1nc2ccc(NC(=O)c3cccs3)cc2s1	none
CCCn1c(=O)c(C(=O)NCCc2ccccc2)c(O)c2ccccc21	DUSP3 inh 53.9
Cc1ccc(NC(=O)C(C)N2C(=O)C3C4CC(C(Br)C4Br)C3C2=O)cc1 (centres undefined)	Vc quorum ag 38.0
OCCN(CC(O)Cn1ccc2ccccc21)CC(O)Cn1ccc2ccccc21 (centres undefined)	DUSP3 inh 50.8
Cc1sc2nc(CSCC(=O)N(CCC#N)c3ccccc3)[nH]c(=O)c2c1C	none
C=CCn1c(=O)/c(=C/c2cc(OC)c(OC)c(OC)c2)s/c1=C(/C#N)c1nc2ccccc2n1C	MazF activator active (no result: Vc quorum ag)
N=c1c[n+](N2CCOCC2)[n-]o1	MazF activator 352.8
COc1ccc(N/C=C\C(=O)c2ccc(C)cc2)cc1OC	MazF activator 254.9
COc1ccc(C2c3ccc4ccccc4c3Oc3ncn(CCCN(C)C)c(=N)c32)cc1 (centres undefined)	MazF activator 50
Cc1cnc(C(=O)OCC(=O)NC(C)c2ccccc2)cn1 (centres undefined)	none (no result: DUSP3 inh)
COc1ccc(C(=O)c2c(C(F)(F)F)oc3c2C(=O)c2ccccc2C3=O)cc1OC	CCHFV vOTU inh 63.6
COc1cccc(-c2cc3nc(NCCN4CCCC4)n(C)c(=O)c3s2)c1	none (no result: MazF activator, DUSP3 inh)
COC(=O)CC1(C(=O)OC)Nc2cc(Cl)c(Cl)cc2S(=O)(=O)N1O (centres undefined)	MazF activator 123 (no result: DUSP3 inh)
COc1cccc(C(=O)n2ccc3ccc(-c4ccc5ccn(Cc6ccc(C#N)cc6)c5c4)cc32)c1	none (no result: Vc quorum ag, Yp Topo-I inh, MazF activator, DUSP3 inh)
O=C(O)c1nn(Cc2ncc(-c3cccc(Cl)c3)o2)c(=O)c2ccccc12	Yp Topo-I inh 51.6
CC(C)c1ccc(NC2CCCN(C(=O)c3ccccc3-c3ncc[nH]3)C2)cc1 (centres undefined)	DUSP3 inh 56.8
CCCCN1C(=O)C(CC(=O)NC2CCCCC2)CC(C(=O)N(C(C)C)C(C)C)=C1C (centres undefined)	none (no result: DUSP3 inh)
COCCC1CCCCN1C(=O)c1cc(COc2cccc(C(C)=O)c2)on1 (centres undefined)	none
C#CCNC(=O)C[C@@H]1C(=O)N(CCc2ccc(Cl)cc2)/C2=C/CCCCC[C@@]21C(=O)OCC	none (no result: Vc quorum ag, Yp Topo-I inh, MazF activator, DUSP3 inh)
Cc1oc(-c2ccccc2F)nc1CS(=O)(=O)CC(=O)NCCCc1ccccc1	none
CCOC(=O)CN1C(=O)/C(=C2\SC(=S)N(NC(=O)c3cccnc3)C2=O)c2ccccc21	none
O=C(Nc1ccc2c(c1)OCO2)c1ccc2sc([C@@H]3O[C@H](CO)[C@H](O)[C@H](O)[C@H]3O)nc2c1	none (no result: MazF activator, DUSP3 inh)
CCOc1ccccc1N1CCN(C(=O)C2c3ccccc3Oc3ccccc32)CC1	DUSP3 inh 50.3
CC(=O)c1cnc2nc(C(F)(F)F)nn2c1C	MazF activator 80.0
O=C(Cc1ccccc1)NNC1CC(=O)N(c2ccc(Cl)cc2)C1=O (centres undefined)	DUSP3 inh 53.0
CCOC(=O)C1=C(N)n2c(s/c(=C\c3cccnc3)c2=O)=C(C(=O)OCC)C1c1cccnc1 (centres undefined)	DUSP3 inh 56.7 (no result: Vc quorum ag, Yp Topo-I inh, CCHFV vOTU inh, PrPC TRFRET, MazF activator)
C=CCC(=O)N1CCCC(CO)(Cc2ccc(F)cc2F)C1 (centres undefined)	none
Oc1c(Cl)c(Cl)c2ncccc2c1Cl	none (no result: Vc quorum ag, DUSP3 inh)
CC1CCC(N(C)C(=O)CN2C(=O)NC(c3ccccc3)(c3ccccc3)C2=O)CC1 (centres undefined)	none (no result: DUSP3 inh)
N#CC1=C(N)Oc2c(ccc3ccccc23)C1c1cccs1 (centres undefined)	MazF activator 59.1 (no result: Vc quorum ag, Yp Topo-I inh, CCHFV vOTU inh, PrPC TRFRET)
Cc1nc(SCC(=O)Nc2sccc2C(N)=O)c2c(C)c(C)sc2n1	none (no result: DUSP3 inh)
CN(C)c1ccc(NC(=O)C2CCCN(S(=O)(=O)c3ccccc3)C2)cc1 (centres undefined)	DUSP3 inh 55.8
CCN(CC)c1ccc(NC(=O)Cn2c(C(C)NC(=O)c3ccccc3)nc3ccccc32)cc1 (centres undefined)	DUSP3 inh 55
COC(=O)C1CN(C2CCCC2)CCS(=O)(=O)N1Cc1cn(Cc2ccc(OC)cc2)nn1 (centres undefined)	none (no result: Vc quorum ag, Yp Topo-I inh, MazF activator, DUSP3 inh)
Cn1cc(S(=O)(=O)NC[C@H]2O[C@@H](n3ccc(=O)[nH]c3=O)[C@H](O)[C@@H]2O)cn1	none (no result: DUSP3 inh)
CCN(CC)S(=O)(=O)c1ccc(N2CCOCC2)c(NS(=O)(=O)c2ccc(C(C)C)cc2)c1	none
Nc1ccc2nc(-c3ccccc3)[nH]c2c1	none
CCOc1cc(CNc2ccc3cn[nH]c3c2)ccc1OC	CCHFV vOTU inh 59
COc1cc(/C=C/CN2CCN(CCC(C)C)C(CCO)C2)ccc1O (centres undefined)	none
COc1cccc(-c2noc(Cn3nc(C(=O)O)c4ccccc4c3=O)n2)c1	Yp Topo-I inh 53.5
CC(C)CNc1cccc2c1S(=O)(=O)N[C@@H](CC(C)C)CO2	none (no result: Vc quorum ag, Yp Topo-I inh, MazF activator, DUSP3 inh)
Cc1ccc(OCCOCCN2CCCC2)c(Br)c1	DUSP3 inh 58.7
OCCSc1ncnc2c1oc1ccccc12	none
O=C(NC1CCN(C(=O)Nc2ccccc2)CC1)C1CCCCC1	DUSP3 inh 51.9
CC(=O)c1ccc(OCc2cc(C(=O)N3CCC[C@H]3CO)no2)cc1	DUSP3 inh 59.8
COc1ccc(NC(=O)CN2C(=O)S/C(=C/c3cccn3-c3ccc(C(=O)O)cc3)C2=O)cc1	DUSP3 inh 57.1 (no result: MazF activator)
OC(CNCC1CCCO1)COc1ccc(OCC(O)CNCC2CCCO2)cc1 (centres undefined)	MazF activator 160 (no result: CCHFV vOTU inh, PrPC TRFRET)
O=C(COC(=O)c1ncc(Cl)c(Cl)c1Cl)Nc1ccccc1OC(F)F	none
C#CCOc1ccc(/C=C2/C(=O)N(c3ccc(S(N)(=O)=O)cc3)N=C2C)cc1OC	none (no result: DUSP3 inh)
COc1cc(/C=C/CN2CCC(CO)(CC3CCCCO3)CC2)ccc1O (centres undefined)	DUSP3 inh 51.4
Cc1cc(O)cc(=O)n1-c1cc(Cl)cc(Cl)c1	none (no result: Vc quorum ag, Yp Topo-I inh, MazF activator, DUSP3 inh)
O=C(NC1CCCC1)C(c1ccncc1)N(Cc1ccco1)C(=O)c1ccc(-c2ccccc2)[nH]1 (centres undefined)	none
CCOC(=O)Nc1ccc2c(c1)N(C(=O)CCN(CC)CC)c1ccccc1CC2	DUSP3 inh 50.2
OC(Cn1c2ccccc2c2ccccc21)C[n+]1cccc2ccccc21 (centres undefined)	MazF activator 51, DUSP3 inh 57
